# Source: PubChem BioAssay
# This is one part of the list. Calls of active or inactive are those of the source.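 Rule for the calls, unless noted: active = mean inhibition above about 50% in the one-dose retest (limit read from the data); inactive = the rest.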
# Experiments:
# [1] = cytotoxicity in PPC-1 cells, confirmation, cytotoxicity control for TRAIL apoptosis potentiator project, cell-based, ATP content luminescence (AID 1447;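 active = reconfirmed compounds whose average cytotoxicity reaches 50% or more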;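 note: 0% = DMSO-treated cells and 100% = wells holding medium but no cells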); settings: PPC-1 viability, ATPlite luminescence, overnight; at 5 µM; stronger effect = higher value
# [2] = target: Tumor necrosis factor receptor superfamily member 10B (Homo sapiens) (UniProt O14763); assay: caspase-8 TRAIL sensitization, hit retest, confirmation, cell-based, NB7+caspase-8, with/without TRAIL, luminescence panel (AID 651596; in the data active = activity above about 50%); settings: NB7 neuroblastoma + caspase-8, TRAIL sensitization, luminescence viability, with TRAIL, mean of runs, at 10 µM, stronger effect = higher value
# [3] = as above; settings: NB7 neuroblastoma + caspase-8, without TRAIL, luminescence viability, without TRAIL, mean of runs, at 10 µM
# [4] = target: Sentrin-specific protease 8 (Homo sapiens) (UniProt Q96LD8); assay: SENP8 protease inhibitors, retest, confirmation, biochemical, luminescence, single concentration (AID 488912;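 active = mean inhibition across replicates above about 50%, limit read from the data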); settings: Recombinant SENP8, Z-RLRGG-aminoluciferin luminescence, 60 min; at 12.5 µM; stronger effect = higher value
# [5] = target: Sentrin-specific protease 6 (Homo sapiens) (UniProt Q9GZR1); assay: SENP6 protease inhibitors, confirmation, biochemical, luminescence, single concentration (AID 488915); settings: recombinant SENP6, Z-RLRGG-aminoluciferin luminescence; at 12.5 µM; stronger effect = higher value
# [6] = target: Sentrin-specific protease 7 (Homo sapiens) (UniProt Q9BQF6); assay: SENP7 protease inhibitors, retest, confirmation, biochemical, luminescence, single concentration (AID 488917); settings: recombinant SENP7, Z-RLRGG-aminoluciferin luminescence, 40 min; at 12.5 µM; stronger effect = higher value
# [7] = target: Caspase-3 (Homo sapiens) (UniProt P42574); assay: caspase-3 protease inhibitors, confirmation, selectivity assay for SENP inhibitor project, biochemical, single concentration (AID 488918;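 active = mean inhibition above about 50%, limit read from the data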;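 note: plate controls were enzyme with DMSO for no effect and wells without caspase-3 for full effect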); settings: purified caspase-3, Z-DEVD-aminoluciferin luminescence, 60 min; at 12.5 µM; stronger effect = higher value
# [8] = luciferase luminescence interference by compounds, confirmation, artefact control for SENP inhibitor project, biochemical, single concentration, SENP8 reaction pre-completed (AID 488919;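 active = mean inhibition above about 50% when retested at one dose, limit read from the data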;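 note: plate controls were DMSO wells with completed reaction for no effect and substrate without enzyme for full effect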); settings: Pre-incubated SENP8/Z-RLRGG-aminoluciferin, at 12.5 µM, stronger effect = higher value
# [9] = PMA/ionomycin-induced NF-kB reporter inhibitors, Jurkat retest, confirmation, T-cell NF-kB inhibitor project, cell-based, luminescence, single concentration (AID 435020;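 active = inhibition reaching about 45% at 4 µM in either replicate, limit read from the data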;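 note: plate controls were PMA/ionomycin stimulated DMSO wells for no effect and unstimulated DMSO wells for full effect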); settings: Jurkat NF-kB luciferase, 16 h, at 4 µM, stronger effect = higher value
# [10] = Peg3 promoter reporter inhibitors, retest, confirmation, cell-based, HeLa, luciferase reporter, single concentration (AID 602417;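 active = at 20 µM dose, 40% or more inhibition averaged across four replicates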); settings: HeLa PEG-Prom luciferase reporter, luminescence, overnight; at 20 µM; stronger effect = higher value
# [11] = target: COP9 signalosome complex subunit 5 (Homo sapiens) (UniProt Q92905); assay: Csn5 deneddylation inhibitors, confirmation, biochemical, fluorescence polarization, single concentration, SCF-Nedd8OG substrate (AID 720654; in the data active = inhibition above about 50%;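 note: 0% = DMSO with enzyme and 100% = no enzyme wells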); settings: Csn5 deneddylation of SCF-Nedd8OG, 90 min, at 16.6 µM, stronger effect = higher value
# [12] = target: 72 kDa type IV collagenase (Homo sapiens) (UniProt P08253); assay: MMP-2 protease inhibition counter-screen, confirmation, counter-screen for CSN deneddylation inhibitor project, biochemical, fluorescence, single concentration (AID 720655;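 active = corrected plate-normalized z-score of 5 or more, or -5 or less, or inhibition of 15% or more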;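 note: plate controls were DMSO wells with enzyme for no effect and buffer wells lacking MMP-2 for full effect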); settings: recombinant MMP-2, FRET substrate fluorescence, 60 min; at 16.6 µM
# [13] = target: Prothrombin (Bos taurus) (UniProt P00735); assay: bovine thrombin inhibition counter-screen, confirmation, counter-screen for CSN deneddylation inhibitor project, biochemical, fluorescence polarization, single concentration (AID 720656;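 active = inhibition at or above a set limit, with a fluorescence interference ratio between 0.5 and a set maximum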); settings: bovine thrombin cleavage of Ub4-pepOG, at 16.6 µM, stronger effect = higher value
# [14] = target: PEG-3 (UniProt Q6IN02); assay: Peg3 promoter luciferase inhibitors, potency, dose response, cell-based, HeLa, CREF/GAPDH counter-screen panel (AID 624167); settings: CREF/GAPDH counter-screens; HeLa PEG-Prom luciferase reporter, overnight, run 1, dose range 1, at 100 µM (top of the series) unless noted
# [15] = target: PEG-3 (UniProt Q6IN02); assay: as above; settings: CREF/GAPDH counter-screens; HeLa PEG-Prom luciferase reporter, overnight, run 2, dose range 1, at 100 µM (top of the series) unless noted
# [16] = tested on: Rat fibroblasts (CREF); assay: as above; settings: CREF/GAPDH counter-screens; run 1, dose range 1, at 100 µM (top of the series)
# [17] = tested on: Rat fibroblasts (CREF); assay: as above; settings: CREF/GAPDH counter-screens; run 2, dose range 1, at 100 µM (top of the series)
# [18] = HIF-2a reporter inhibitor retest, confirmation, luminescence, 786-0 RCC cells (AID 651580;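 active = mean inhibition across four replicates of at least 40 percent at the single tested concentration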); settings: HIF-2a luciferase reporter luminescence, overnight, at 18.8 µM, stronger effect = higher value
# [19] = HIF-1a luciferase reporter signal reduction – MiaPaCa-2 cells, single concentration, counter-screen for HIF-2a inhibitor project, confirmation (AID 651589;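 active = mean inhibition of the reporter signal across four replicates at the single tested dose of 50% or more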); settings: MiaPaCa-2 HIF-1a luciferase reporter, desferoxamine, overnight; at 18.8 µM; stronger effect = higher value
# Sequence of Sentrin-specific protease 7 (Homo sapiens) (Q9BQF6 706-1050 limits assumed): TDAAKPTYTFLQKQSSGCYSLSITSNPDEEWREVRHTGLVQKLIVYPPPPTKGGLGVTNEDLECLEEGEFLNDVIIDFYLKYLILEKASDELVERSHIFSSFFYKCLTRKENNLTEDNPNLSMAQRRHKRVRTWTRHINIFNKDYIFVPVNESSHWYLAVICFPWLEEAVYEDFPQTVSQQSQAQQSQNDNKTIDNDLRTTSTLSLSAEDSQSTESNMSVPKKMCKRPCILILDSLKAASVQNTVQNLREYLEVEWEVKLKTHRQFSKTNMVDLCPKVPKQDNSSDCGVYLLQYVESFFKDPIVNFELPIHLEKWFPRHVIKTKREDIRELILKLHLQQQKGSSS
# Sequence of Sentrin-specific protease 6 (Homo sapiens) (Q9GZR1 628-1112 limits assumed): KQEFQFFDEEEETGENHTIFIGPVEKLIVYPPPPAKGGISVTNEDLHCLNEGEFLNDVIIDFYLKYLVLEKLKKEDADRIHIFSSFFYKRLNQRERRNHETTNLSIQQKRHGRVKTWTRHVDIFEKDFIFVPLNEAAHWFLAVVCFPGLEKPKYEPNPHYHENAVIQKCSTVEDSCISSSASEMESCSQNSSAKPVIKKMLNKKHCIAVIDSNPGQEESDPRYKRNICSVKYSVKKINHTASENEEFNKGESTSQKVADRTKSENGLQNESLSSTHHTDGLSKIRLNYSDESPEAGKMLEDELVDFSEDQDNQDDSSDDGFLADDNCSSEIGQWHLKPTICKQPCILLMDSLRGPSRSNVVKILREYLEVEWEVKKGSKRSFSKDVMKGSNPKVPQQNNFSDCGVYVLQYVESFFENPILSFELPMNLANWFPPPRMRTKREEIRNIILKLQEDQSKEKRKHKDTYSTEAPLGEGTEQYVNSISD
# Sequence of Sentrin-specific protease 8 (Homo sapiens) (Q96LD8 whole entry, looked up): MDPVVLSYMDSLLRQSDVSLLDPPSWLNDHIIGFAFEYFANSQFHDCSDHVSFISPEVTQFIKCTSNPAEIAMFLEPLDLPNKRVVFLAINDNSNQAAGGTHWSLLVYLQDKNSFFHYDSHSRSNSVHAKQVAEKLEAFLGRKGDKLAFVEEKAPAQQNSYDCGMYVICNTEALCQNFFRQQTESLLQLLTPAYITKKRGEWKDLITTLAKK
# Sequence of Caspase-3 (Homo sapiens) (P42574 28-227 limits assumed): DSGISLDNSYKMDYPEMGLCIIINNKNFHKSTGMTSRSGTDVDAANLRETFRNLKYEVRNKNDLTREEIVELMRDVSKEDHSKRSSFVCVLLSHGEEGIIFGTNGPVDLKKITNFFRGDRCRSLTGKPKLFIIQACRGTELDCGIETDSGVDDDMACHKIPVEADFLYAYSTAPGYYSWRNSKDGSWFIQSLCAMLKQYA
# Sequence of Tumor necrosis factor receptor superfamily member 10B (Homo sapiens) (O14763 whole entry, looked up): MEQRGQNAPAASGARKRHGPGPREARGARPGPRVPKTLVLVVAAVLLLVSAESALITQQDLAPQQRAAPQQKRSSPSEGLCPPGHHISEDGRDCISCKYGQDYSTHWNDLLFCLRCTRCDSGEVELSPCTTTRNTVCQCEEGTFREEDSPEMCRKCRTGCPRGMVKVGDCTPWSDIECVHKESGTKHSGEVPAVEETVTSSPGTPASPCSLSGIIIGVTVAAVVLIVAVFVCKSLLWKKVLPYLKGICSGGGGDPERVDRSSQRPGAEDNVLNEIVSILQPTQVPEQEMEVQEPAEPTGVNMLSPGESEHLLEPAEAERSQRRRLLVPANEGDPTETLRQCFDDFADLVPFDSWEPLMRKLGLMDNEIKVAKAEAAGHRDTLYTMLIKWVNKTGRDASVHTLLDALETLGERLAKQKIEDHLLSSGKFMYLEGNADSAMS
# Sequence of PEG-3 (Q6IN02 whole entry, looked up): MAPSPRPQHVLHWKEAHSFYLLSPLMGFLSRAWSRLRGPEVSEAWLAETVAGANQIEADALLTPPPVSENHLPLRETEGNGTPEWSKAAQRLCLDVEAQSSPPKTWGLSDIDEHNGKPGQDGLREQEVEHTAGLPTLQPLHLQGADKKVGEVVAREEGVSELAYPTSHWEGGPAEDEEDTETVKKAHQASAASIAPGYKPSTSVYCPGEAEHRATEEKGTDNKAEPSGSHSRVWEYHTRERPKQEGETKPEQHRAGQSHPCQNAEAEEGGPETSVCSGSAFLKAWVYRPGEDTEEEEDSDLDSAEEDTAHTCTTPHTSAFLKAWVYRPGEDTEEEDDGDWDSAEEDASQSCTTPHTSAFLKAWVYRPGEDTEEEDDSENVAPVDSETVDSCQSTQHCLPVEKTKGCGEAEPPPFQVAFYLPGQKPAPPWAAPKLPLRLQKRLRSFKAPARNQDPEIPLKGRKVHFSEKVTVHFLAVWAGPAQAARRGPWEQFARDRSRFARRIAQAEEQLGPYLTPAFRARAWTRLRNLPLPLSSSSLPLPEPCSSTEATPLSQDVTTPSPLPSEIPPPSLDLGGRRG
# Sequence of 72 kDa type IV collagenase (Homo sapiens) (P08253 whole entry, looked up): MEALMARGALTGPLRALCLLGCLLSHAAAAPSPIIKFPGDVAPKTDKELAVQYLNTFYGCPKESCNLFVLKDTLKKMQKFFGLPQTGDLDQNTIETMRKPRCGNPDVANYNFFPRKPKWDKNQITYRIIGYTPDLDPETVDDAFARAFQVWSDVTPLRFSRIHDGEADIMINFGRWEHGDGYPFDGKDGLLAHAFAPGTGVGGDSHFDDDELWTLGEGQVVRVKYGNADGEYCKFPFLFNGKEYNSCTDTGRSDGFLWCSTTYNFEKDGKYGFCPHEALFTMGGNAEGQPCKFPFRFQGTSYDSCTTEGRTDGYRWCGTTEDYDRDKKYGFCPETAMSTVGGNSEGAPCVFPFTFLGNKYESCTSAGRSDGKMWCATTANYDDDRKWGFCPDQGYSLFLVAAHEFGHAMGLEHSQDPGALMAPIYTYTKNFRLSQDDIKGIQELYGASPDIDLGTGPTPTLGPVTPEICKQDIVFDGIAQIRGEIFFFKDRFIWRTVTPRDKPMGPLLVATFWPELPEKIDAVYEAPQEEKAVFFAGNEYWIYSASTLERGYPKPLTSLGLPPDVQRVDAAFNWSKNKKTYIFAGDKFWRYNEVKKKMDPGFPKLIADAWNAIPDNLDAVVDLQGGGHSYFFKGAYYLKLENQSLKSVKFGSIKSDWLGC
# Sequence of COP9 signalosome complex subunit 5 (Homo sapiens) (Q92905 whole entry, looked up, one chain of several): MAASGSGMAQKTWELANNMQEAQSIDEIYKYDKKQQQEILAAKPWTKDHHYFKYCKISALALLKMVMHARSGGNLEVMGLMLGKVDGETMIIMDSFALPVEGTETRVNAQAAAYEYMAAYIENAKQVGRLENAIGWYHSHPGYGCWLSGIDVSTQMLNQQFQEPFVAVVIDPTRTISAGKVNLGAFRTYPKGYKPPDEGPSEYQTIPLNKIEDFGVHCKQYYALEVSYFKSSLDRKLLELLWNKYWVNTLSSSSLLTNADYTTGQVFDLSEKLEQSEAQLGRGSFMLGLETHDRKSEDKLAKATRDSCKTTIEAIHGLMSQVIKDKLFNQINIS
# Sequence of Prothrombin (Bos taurus) (P00735 whole entry, looked up): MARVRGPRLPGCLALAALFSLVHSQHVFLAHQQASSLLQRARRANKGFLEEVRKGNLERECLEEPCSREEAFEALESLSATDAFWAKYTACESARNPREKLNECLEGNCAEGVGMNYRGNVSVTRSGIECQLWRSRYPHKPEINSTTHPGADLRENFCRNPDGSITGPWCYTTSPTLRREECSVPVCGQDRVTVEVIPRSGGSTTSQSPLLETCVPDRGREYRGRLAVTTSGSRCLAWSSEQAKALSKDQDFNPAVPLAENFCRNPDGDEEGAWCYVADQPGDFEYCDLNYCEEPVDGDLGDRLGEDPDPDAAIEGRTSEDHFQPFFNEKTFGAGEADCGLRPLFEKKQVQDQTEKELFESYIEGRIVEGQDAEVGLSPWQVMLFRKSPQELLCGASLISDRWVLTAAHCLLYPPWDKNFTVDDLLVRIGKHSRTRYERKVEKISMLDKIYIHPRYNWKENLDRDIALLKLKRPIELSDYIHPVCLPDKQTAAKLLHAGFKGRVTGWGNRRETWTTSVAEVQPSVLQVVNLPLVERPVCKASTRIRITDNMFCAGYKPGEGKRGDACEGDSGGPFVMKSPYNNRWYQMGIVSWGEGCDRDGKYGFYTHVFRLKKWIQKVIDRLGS
compound,measurement,setting,value
COc1cccc(/C=C/c2ccc3ccccc3n2)c1OC(C)=O,cytotoxicity,[1],74.4% (active)
same,activity,[2],67.2%
same,activity,[3],60.8%
COc1ccc(-c2cn3ccc(C)cc3n2)cc1,cytotoxicity,[1],89.4% (active)
same,inhibition,[4],-5.4% (inactive)
same,inhibition,[5],88.1% (active)
same,inhibition,[6],99.5% (active)
same,inhibition,[7],95.2% (active)
same,inhibition,[8],91.2% (active)
same,activity,[2],82.7%
same,activity,[3],81.1%
Cn1c(-c2ccco2)nc2cc3ccccc3cc21,cytotoxicity,[1],89.1% (active)
same,inhibition,[4],3.5% (inactive)
same,inhibition,[5],99.6% (active)
same,inhibition,[6],103% (active)
same,inhibition,[7],98.1% (active)
same,inhibition,[8],98.1% (active)
Cc1ccccc1Nc1nc(N)nc(CSc2ccccc2)n1,inhibition,[9],-82.8% (inactive)
Cn1c(=NC(=O)c2cnccn2)sc2ccccc21,cytotoxicity,[1],50.8% (active)
same,activity,[2],57.3%
same,activity,[3],53.5%
C=CCn1c(SCc2c(C)noc2C)nc2sc3c(c2c1=O)CCC(C)C3 (stereo not given),inhibition,[9],27.9% (inactive)
O=C(Oc1ccc(-c2nc(-c3ccccn3)no2)cc1)c1ccccc1,cytotoxicity,[1],44.9% (inactive)
same,inhibition,[4],4.5% (inactive)
same,inhibition,[5],23.1% (inactive)
same,inhibition,[6],2.6% (inactive)
same,inhibition,[7],14.5% (inactive)
same,inhibition,[8],2.6% (inactive)
O=c1cc(-c2ccccc2)[nH]c2cc(F)ccc12,inhibition,[9],46% (inactive)
O=c1oc(/C=C/c2ccccc2)nc2ccccc12,cytotoxicity,[1],57.5% (active)
same,activity,[2],76.2%
same,activity,[3],79.7%
Cc1ccc(-c2cc(C(=O)N/N=C/C=C/c3ccco3)c3ccccc3n2)cc1C,cytotoxicity,[1],56.4% (active)
same,activity,[2],59.7%
same,activity,[3],70.4%
Cc1ccc(-c2nc3ccccc3[nH]2)cc1N,cytotoxicity,[1],49.3% (inactive)
same,inhibition,[4],91.6% (active)
same,inhibition,[5],92% (active)
same,inhibition,[6],102% (active)
same,inhibition,[7],96.7% (active)
same,inhibition,[8],92.3% (active)
Cn1c(-c2ccc(F)cc2)cc2onc(-c3ccccc3Cl)c2c1=O,inhibition,[9],-96.3% (inactive)
Cc1nc2cc(NC(=O)Nc3cccc(F)c3)ccc2n1C,cytotoxicity,[1],51.2% (active)
same,activity,[2],72.3%
same,activity,[3],65.2%
COc1ccccc1NC(=O)C1=C(C)Nc2nc3ccccc3n2C1c1cccs1 (stereo not given),inhibition,[9],42.7% (inactive)
COc1cc2c(cc1OC)CN(C(=O)c1cc(=O)c3ccccc3o1)CC2,inhibition,[9],21.4% (inactive)
CCC(C)Cn1c(O)cc2nn(-c3nc4ccccc4s3)c(=O)c-2c1C (stereo not given),cytotoxicity,[1],53.8% (active)
same,inhibition,[10],94.5% (active)
same,inhibition,[11],102% (active)
same,inhibition,[12],16% (active)
same,inhibition,[13],-1.66% (inactive)
same,inhibition,[14],99%
same,inhibition,[15],101%
same,inhibition,[16],72.9%
same,inhibition,[17],68.7%
COc1ccc(NC(=O)/C(Cl)=C(/Cl)S(=O)Cc2ccc(C)cc2)cn1 (stereo not given),inhibition,[9],100% (active)
CCCC(=O)Nc1nc2ccc(NC(=O)c3c(F)c(F)c(OC)c(F)c3F)cc2s1,inhibition,[9],40.9% (active)
Cc1ccc(N2CCN(c3ccc([N+](=O)[O-])cn3)CC2)c(C)c1,inhibition,[9],15.2% (inactive)
COc1cc(SC)ccc1C(=O)Nc1cc(C)ccn1,cytotoxicity,[1],53.4% (active)
same,inhibition,[4],39.8% (inactive)
same,inhibition,[5],40.9% (inactive)
same,inhibition,[6],78.8% (active)
same,inhibition,[7],43.8% (inactive)
same,inhibition,[8],51% (active)
COc1cc(SC)ccc1C(=O)Nc1nc(C)cs1,cytotoxicity,[1],95.8% (active)
same,inhibition,[4],89.6% (active)
same,inhibition,[5],98.7% (active)
same,inhibition,[6],100% (active)
same,inhibition,[7],95.3% (active)
same,inhibition,[8],46.2% (inactive)
same,inhibition,[10],83% (active)
same,inhibition,[18],92.8% (active)
same,inhibition,[19],96.9% (active)
same,inhibition,[14],96.4%
same,inhibition,[15],95.2%
same,inhibition,[16],98.6%
same,inhibition,[17],99.8%
same,activity,[2],98.2%
same,activity,[3],97.8%
COc1cc(N=Cc2c(O)[nH]c3ccccc23)cc(OC)c1OC,inhibition,[9],-14% (inactive)
COc1cc(SC)ccc1C(=O)NCCOc1ccccc1Cl,inhibition,[9],-81.7% (inactive)
Clc1ccc2nc(-c3ccccc3)nc(C(Cl)Cl)c2c1,cytotoxicity,[1],76.5% (active)
same,inhibition,[18],-30.4% (inactive)
same,inhibition,[19],104% (active)
O=C(Nc1ccc(NC(=O)c2cccs2)cn1)c1ccco1,cytotoxicity,[1],42.1% (inactive)
same,activity,[2],63.1%
same,activity,[3],71.5%
O=C(NCC#CCSc1nnc(-c2cccc3ccccc23)o1)c1cccs1,inhibition,[9],62.8% (active)
COc1ccc(-c2nc(-c3ccccc3)no2)c(OC)c1,cytotoxicity,[1],69.6% (active)
same,inhibition,[4],97.4% (active)
same,inhibition,[5],100% (active)
same,inhibition,[6],103% (active)
same,inhibition,[7],98.1% (active)
same,inhibition,[8],98.1% (active)
same,activity,[2],82.3%
same,activity,[3],80.7%
O=C(NCc1ccc2c(c1)OCO2)c1cc([N+](=O)[O-])ccc1N1CCOCC1,inhibition,[9],38.1% (inactive)
COc1ccc(C(=O)Nc2ccccc2C(=O)N/N=C/c2ccc(O)c(OC)c2)cc1,cytotoxicity,[1],96.5% (active)
same,inhibition,[4],97.3% (active)
same,inhibition,[5],98.5% (active)
same,inhibition,[6],102% (active)
same,inhibition,[7],98.4% (active)
same,inhibition,[8],83.7% (active)
Cc1ccc(NC(=O)c2csc3c2CCCC3)cc1,inhibition,[9],-157% (inactive)
